# Results as given in the supplement of paper PMC10127200.
# Structures can show the parent of a compound that is named as a salt.
# Columns and labels:
# Assay in all cases: Euclidean distance of Cell Painting phenotypic profile (signed KS, 77 features) to DMSO centroid (dimensionless distance); 5 or 10 uM (library dependent); higher = stronger phenotypic change vs DMSO (phenoactivity)
# Details in all cases: 48 h
# 786-O = test system: 786-O
# Method in brief: (§1)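 Five cancer lines and a healthy fibroblast line received library compounds at 10 or 5 uM (library-dependent, 0.1% DMSO final) for 48 h. Stained cells were imaged confocally at 20X (9 fields/well). Harmony extracted 77 features, each scored as a signed Kolmogorov-Smirnov statistic against same-plate vehicle wells. Profiles were plate-position corrected, correlation-weighted and replicate-averaged at the top dose. Phenoactivity is the Euclidean distance from each profile to the median vehicle profile.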
# A549 = test system: A549
# Method in brief: as §1
# DU145 = test system: DU145
# Method in brief: as §1
# FB = test system: FB
# Method in brief: as §1
# HEPG2 = test system: HEPG2
# Method in brief: as §1
# OVCAR4 = test system: OVCAR4
# Method in brief: as §1
Structure (SMILES),Euclidean distance (786-O),Euclidean distance (A549),Euclidean distance (DU145),Euclidean distance (FB),Euclidean distance (HEPG2),Euclidean distance (OVCAR4)
CC(C)=CCC/C(C)=C/CC/C(C)=C/CC/C(C)=C/CC/C(C)=C/CC/C(C)=C/CC1=C(C)C(=O)c2ccccc2C1=O [Vitamin K2],1.17,1.16,1.1,0.823,0.747,1.54
CC(=O)O[C@H]1Cc2ccccc2N(C(N)=O)c2ccccc21 [Eslicarbazepine Acetate],0.621,0.976,0.966,1.39,1.17,1.64
CC(=O)OCC(=O)[C@@]1(O)CC[C@H]2[C@@H]3CCC4=CC(=O)CC[C@]4(C)[C@H]3[C@@H](O)C[C@@]21C [Hydrocortisone acetate],1.17,2.28,1.4,1.96,1.05,1.41
Cc1[nH]c(/C=C2\C(=O)Nc3ccc(S(=O)(=O)Cc4c(Cl)cccc4Cl)cc32)c(C)c1C(=O)N1CCC[C@@H]1CN1CCCC1,3.99,4.22,1.16,2,1.59,4.7
O=C1C[C@@H](c2ccc(O[C@@H]3O[C@H](CO)[C@@H](O)[C@H](O)[C@H]3O)cc2)Oc2cc(O)ccc21 [Liquiritin],1.07,0.817,0.781,1.59,0.642,1.16
O=C1CC2(CCCC2)CC(=O)N1CCCCN1CCN(c2ncccn2)CC1 [Buspirone HCl],0.547,0.965,0.869,0.994,0.61,1.32
CC(=O)Nc1ncc([N+](=O)[O-])s1 [Nithiamide],0.999,0.607,0.822,0.606,2.08,0.885
C[C@@H]1C[C@H]2[C@@H]3CCC4=CC(=O)C=C[C@]4(C)[C@@]3(F)[C@@H](O)C[C@]2(C)[C@@]1(O)C(=O)CO [Dexamethasone (DHAP)],1.45,2.32,2.14,1.75,0.718,1.86
CNCc1ccc(-c2cc(-c3nc(-c4ccc(S(=O)(=O)C(C)C)cc4)cnc3N)on2)cc1,3.55,3.91,3.77,4.87,3.55,4.32
Cc1cc(NS(=O)(=O)c2ccc(N)cc2)no1 [Sulfamethoxazole],1.58,0.797,0.847,1.02,0.562,0.86
Cc1cn([C@H]2O[C@@H](CO)[C@H](O)[C@H]2F)c(=O)[nH]c1=O [Clevudine],1.08,0.649,1.79,0.837,0.504,1.03
Cn1cc(Nc2nccc(N3C[C@H]4CC[C@@H](C3)N4C(=O)[C@@H]3CC3(F)F)n2)cn1,1.66,1.31,0.715,2.16,0.594,3.68
C[C@@H]1COC(Nc2ccc3ncnc(Nc4ccc(OCc5nccs5)c(Cl)c4)c3c2)=N1 [Varlitinib],1.45,1.22,1.15,1.15,2.16,1.56
C[C@@H]1NC(=O)[C@@H](N)CNC(=O)[C@H](C2CCNC(=N)N2)NC(=O)/C(=C/NC(N)=O)NC(=O)[C@H](CNC(=O)CC(N)CCCN)NC1=O.N=C1NCC[C@H]([C@@H]2NC(=O)/C(=C/NC(N)=O)NC(=O)[C@H](CNC(=O)C[C@@H](N)CCCN)NC(=O)[C@H](CO)NC(=O)[C@@H](N)CNC2=O)N1 [Capreomycin Sulfate],0.925,0.995,1.37,1.11,0.78,1.14
Fc1cc(-c2cccc3ncc(-c4cnn(C5CCNCC5)c4)nc23)cc(F)c1CN1CCOCC1,2.09,3.31,2.11,3.84,2.39,1.28
COc1cc2c(Oc3ccc(NC(=O)C4(C(=O)Nc5ccc(F)cc5)CC4)cc3F)ccnc2cc1OCCCN1CCOCC1,1.39,2.06,1.35,1.52,0.94,3.97
O=C1c2c(O)cccc2C([C@@H]2O[C@H](CO)[C@@H](O)[C@H](O)[C@H]2O)c2cc(CO)cc(O)c21 (some centres not stated) [Aloin],1.2,0.555,0.756,0.842,0.479,0.881
C=C1CC[C@H](O)C/C1=C/C=C1\CCC[C@]2(C)[C@@H]([C@H](C)CCCC(C)(C)O)CC[C@@H]12 [Calcifediol],1.61,0.811,0.927,1.4,0.618,2.24
CC[C@H](C)[C@H](NC(=O)[C@H]([C@@H](C)CC)N(C)C(C)=O)C(=O)N[C@H](C(=O)N[C@@H](CC(C)C)C(=O)[C@@]1(C)CO1)[C@@H](C)O [Epoxomycin],2.19,2.8,2.62,2.62,2.95,3.12
Oc1c(Cl)cc(Cl)cc1Sc1cc(Cl)cc(Cl)c1O [Bithionol],0.758,0.588,0.524,0.97,1.02,1.23
Cc1nc(Nc2ncc(C(=O)Nc3c(C)cccc3Cl)s2)cc(N2CCN(CCO)CC2)n1 [Dasatinib hydrochloride],3.83,4.46,4.71,3.53,2.21,4.45
COC(=O)N[C@@H](C)CNc1nccc(-c2cn(C(C)C)nc2-c2cc(Cl)cc(NS(C)(=O)=O)c2F)n1,2.13,1.78,1.47,2.67,3.02,1.86
